Screens as filed in PubChem.
FEN1 inh: human FEN1 inhibition; P39748; Recombinant FEN1 flap cleavage, fluorescence, 15 min; Potency, µM (titrated, usually from 114 µM), inactives show at the highest dose activity change, negative = inhibition, hits mostly inhibitors; 0.35% of 390,000 active; also: potency is read from the fitted curve at half-maximal effect; % is scaled to controls: 0 for no effect and ±100 for the full control effect; nearly all actives have a fitted effect of over 65% in size
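Read-out was taken twice, immediately and after 15 min, following addition of 50 nM substrate to 10 nM FEN1 that had sat with test compound for 15 min at room temperature. Curves came from a four-parameter Hill model.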
VDR inhibitor: blocks the human vitamin D receptor; Potency, µM, for inactives: max response, negative = inhibition, most hits filed as inhibitors; VDR-SRC2-3 peptide fluorescence polarization, 2 h; P11473; 0.93% of 400,000 active; also: potency is read from the fitted curve at half-maximal effect; % is scaled to controls: 0 for no effect and ±100 for the full control effect
Target sequence (P11473 whole entry, looked up): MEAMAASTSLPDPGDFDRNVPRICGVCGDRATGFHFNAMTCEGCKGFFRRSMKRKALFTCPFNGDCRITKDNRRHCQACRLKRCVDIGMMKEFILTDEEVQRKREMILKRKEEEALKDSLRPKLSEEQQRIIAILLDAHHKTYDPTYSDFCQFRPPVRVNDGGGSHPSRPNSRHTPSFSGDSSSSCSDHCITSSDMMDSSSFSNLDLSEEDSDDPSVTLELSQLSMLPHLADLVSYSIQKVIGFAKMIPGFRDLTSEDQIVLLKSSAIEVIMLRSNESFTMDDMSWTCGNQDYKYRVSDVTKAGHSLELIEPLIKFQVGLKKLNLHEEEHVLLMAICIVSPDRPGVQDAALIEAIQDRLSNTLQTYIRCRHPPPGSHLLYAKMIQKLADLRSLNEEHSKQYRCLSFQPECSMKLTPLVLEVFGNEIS
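Two reagent solutions held at 4 deg C in the dark were dispensed, compounds pinned at 23 nl, and the mixture incubated 2 h at room temperature. Read-out: fluorescence polarization of VDR–SRC2-3 peptide binding.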
TCR act: T cell receptor activation; primary human leukocytes, anti-CD3, IL-2 HTRF, 48 h; 330,000 tested, under 10 active; Potency, µM (doses to about 9.22 µM), inactives show top-dose activation of IL-2 secretion, actives largely listed as activators; also: % of control where 0% means no effect
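Compounds are tested in HTS on primary human leukocytes co-incubated with a-CD3 beads for 48 hr. IL-2 output is measured by time-resolved FRET.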
WRN inhibitor: blocks human WRN helicase; AID 651768; WRN helicase unwinding, fluorescent forked duplex, kinetic; Potency, µM (doses to about 114 µM), for the others: top-dose activity change, negative = inhibition, most hits filed as inhibitors; 0.46% of 360,000 active; also: potency is read from the fitted curve at half-maximal effect; % is scaled to controls: 0 for no effect and ±100 for the full control effect; nearly all actives have a fitted effect of over 55% in size
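Kinetic fluorescence helicase assay: unwinding of a quenched forked DNA duplex (100 nM final) with 2 mM ATP final raises red fluorescence (525/598 nm). Compounds sat 15 min at room temperature with 20 nM WRN beforehand.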
PI5P4Ka inh: blocks human PI5P4K alpha kinase activity; 1.2% of 330,000 active; max response, %; PI5P4Kalpha enzyme, ADP-Glo luminescence, 60 min; hits give low values; AID 652105; active = max response of -50% or lower; inconclusive = between -30% and -50%; inactive = -30% or higher; also: value at the top dose of about 77 µM; % is scaled to controls: 0 for no effect and ±100 for the full control effect
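Compounds were pin-transferred onto PI5P4Kalpha and substrate in HEPES pH 7.4 buffer with EGTA, CHAPS and 5% DMSO. ATP (5 microM final) started the reaction, which ran 60 minutes at room temperature before ADP-Glo detection.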
PLK1 PBD block: PLK1 (human) polo-box domain binding inhibition | P53350 | Plk1 PBD binding of FITC phosphopeptide, fluorescence polarization | Potency, µM, for inactives: max response, negative = inhibition, most hits filed as inhibitors | 2.8% of 360,000 active | AID 720504; also: potency is read from the fitted curve at half-maximal effect; series mostly up to about 57 µM; % is scaled to controls: 0 for no effect and ±100 for the full control effect; nearly all actives have a fitted effect of over 65% in size
TbPYK confirm: confirmation of Trypanosoma brucei pyruvate kinase inhibitors; recombinant TbPYK, Kinase-Glo ATP luminescence; 67% of 890 active; Potency, µM (highest dose often 76.9 µM), for the others: at the top dose activity change, negative = inhibition, usual class: inhibitors; shares compounds with PLK1 PBD block; also: potency is read from the fitted curve at half-maximal effect; % is scaled to controls: 0 for no effect and ±100 for the full control effect; nearly all actives have a fitted effect of over 70% in size
TbPYK orthogonal: TbPYK inhibition, orthogonal confirmation. shares compounds with PLK1 PBD block. 62% of 890 active. recombinant TbPYK, ADP-Glo luminescence, 60 min. Potency, µM (top dose mostly 76.9 µM), for the others: top-dose activity change, negative = inhibition, most hits filed as inhibitors; also: potency is read from the fitted curve at half-maximal effect; % is scaled to controls: 0 for no effect and ±100 for the full control effect; nearly all actives have a fitted effect of over 75% in size
Numbers without * were called inactive; ? = inconclusive; / = not tested or not shown; [ ] = remark or other dose. Most compounds without a hit are left out; they make up all but 3.7% or so of the library. Unless noted, calls follow the shape of the dose curve; as a rule, active = well fitted curve in the direction sought with a large enough effect; inconclusive = small, poorly fitted or top-dose-only effect, or another doubt; inactive = no such curve, though single readings can be large; an effect the other way counts as inactive or inconclusive.

SMILES	FEN1 inh	VDR inhibitor	TCR act	WRN inhibitor	PI5P4Ka inh	PLK1 PBD block	TbPYK confirm	TbPYK orthogonal
COc1ccc(-c2nnc3ccc(SCC(=O)N4CCN(c5ccccc5)CC4)nn23)cc1	16%	-7%	-9%	2%	-25	-21%	?	?
Cc1cc(/C=C2/C(=O)NN(c3ccccc3)C2=O)c(C)n1-c1ccc(O)cc1	-4%	?	-6%[46.1 µM]	-19%	-20	-12%	/	/
Cc1noc(NS(=O)(=O)c2ccc(NC(=O)CSc3nc4c(cc3C#N)CCC4)cc2)c1C	-3%	2%	1%[46.1 µM]	0%	-11	?	?	32µM*
Cc1ccc(O)c(NC2=C(Cl)C(=O)N(Cc3ccccc3)C2=O)c1	-33%	?	2%	-9%	-20	3µM*	16µM*	20µM*
O=C(c1cccc(S(=O)(=O)N2CCc3ccccc3C2)c1)N1CCN(c2ccc(O)cc2)CC1	-9%	-2%	-4%[46.1 µM]	-8%	-13	-3%	5µM*	14µM*
c1ccc2sc(SN3CCOCC3)nc2c1	-2%	?	0%	-11%	-76*	21µM*	28µM*	35µM*
CCOC(=O)C(=C1Nc2ccccc2N1)n1c(-c2ccco2)nc2ccccc21	/	/	/	-30%	-66*	?	-72%	35µM*
CCOc1ccc(NC(=O)CSc2nc3c(oc4ccccc43)c(=O)n2CCOC)cc1	20%	0%	/	/	/	/	/	/
Cc1ccc(/C=C/C(=O)N2CCN(S(=O)(=O)c3cccs3)CC2)o1	-5%	1%	7%	-7%	-22	-4%	/	/
Clc1cccc(Cc2c(-c3ccco3)nc3ccc(Cl)cn23)c1	/	/	/	-34%	-65*	12µM*	11µM*	13µM*
CN=c1nc(-c2ccccc2)n(-c2ccccc2)s1	?	50µM*	57%	4%	-86*	3µM*	0.89µM*	1.8µM*
Cc1ccccc1CNC(=O)c1ccc(CN2CC(=O)N3CCCCC3C2=O)cc1 (stereo unspecified)	16%	-7%	/	/	/	/	/	/
CC(C)S(=O)(=O)c1csc(C(=O)NN)c1-n1cccc1	-1%	-6%	-1%	-2%	-13	-4%	/	/
CCc1nn(CC(=O)NCCN(CC(C)C)CC(C)C)c(=O)c2cc3sc(C)cc3n12	15%	-1%	/	/	/	/	/	/
COc1ccc(S(=O)(=O)N2CCC(C(=O)N3CCCC3)CC2)cc1	9%	12%	0%	1%	2	-2%	/	/
Cc1ccc(NC(=O)c2sccc2C)nc1	0%	5%	5%	12%	-6	5%	?	1%
CC(C)(O)C1Cc2cc(/C=C/C(=O)O)c(O)cc2O1 (stereo unspecified)	0%	?	3%	-3%	-66*	3µM*	13µM*	14µM*
CCCCCCCCN1[C@@H](CC(=O)O)c2cc(C(F)(F)F)ccc2S1(=O)=O	-6%	-17%	-2%	-8%	0	-20%	/	/
COC(=O)c1c(-c2ccc(C(C)(C)C)cc2)csc1NC(=O)C1C2CCC(O2)C1C(=O)O (stereo unspecified)	5%	45µM*	3%[46.1 µM]	-35%[57.1 µM]	?	2.7µM*	4.5µM*	14µM*
COC(=O)/C(=N/Nc1ccccc1C)Sc1nnc(C(O)c2ccccc2)n1-c1ccccc1 (stereo unspecified)	-1%	6%	0%[46.1 µM]	-5%[57.1 µM]	-19	-10%	35µM*	35µM*
CN(C)c1ccc(C(=O)/C=C/c2cccnc2)cc1	-23%	-1%	-2%	-3%	-3	-16%	/	/
O=C1C=CC(=O)N1c1ccc(OC(F)F)cc1	-4%	16µM*	7%	32µM*	?	3.4µM*	-13%	-8%
S=C(c1ccc(Br)cc1)N1CCN(Cc2ccccc2)CC1	13%	?	2%	-7%	/	6.7µM*	1.3µM*	8.9µM*
CN1CCN(C(=S)c2ccc(Br)cc2)CC1	-6%	?	0%[46.1 µM]	?	1	4.2µM*	7.1µM*	7.9µM*
O=C1Nc2ccccc2C1=Nc1ccc(F)cc1	0%	?	3%	-3%[57.1 µM]	-3	0%	/	/
SMILES	FEN1 inh	VDR inhibitor	TCR act	WRN inhibitor	PI5P4Ka inh	PLK1 PBD block	TbPYK confirm	TbPYK orthogonal
O=C1/C(=C/c2ccco2)CCc2ccccc21	0%	-21%	1%[46.1 µM]	0%	-3	-11%	/	/
O=C1C(=Cc2ccc(Cl)cc2)CCc2ccccc21	/	/	/	3%	2	2%	25µM*	7%
C#CCOCCOCCOCCNc1nc(N2CCN(C(=O)CCCCCCCCCCNC(=O)[C@H](CCCCN)n3cc(CCO)nn3)CC2)nc(N2CCN(C(=O)CCCCCCCCCCNC(=O)[C@H](CCCCN)n3cc(CCCC(=O)O)nn3)CC2)n1	-3%	-10%	-12%	21%	?	-10%	/	/
COC(=O)c1ccc2nc(-c3ccco3)c(Cc3cccc(F)c3)n2c1	/	/	/	-16%	?	?	11µM*	7.9µM*
O=c1[nH]c2ccccc2c(O)c1-c1ccccc1	2%	16%	1%	11%	3	2%	/	/
C(=N\n1cnnc1)/c1cn(Cc2ccccc2)c2ccccc12	-1%	6%	/	1%	/	-1%	/	/
COc1ccc(NC(=O)C(Cc2c[nH]c3ccccc23)NC(=O)OC(C)(C)C)cc1 (stereo unspecified)	1%	1%	/	/	/	/	/	/
CC(=O)Nc1ccc(C(=O)CSc2nnc(-c3ccc(O)cc3)n2CC2CCCO2)cc1 (stereo unspecified)	0%	-3%	1%	-8%	/	-17%	16µM*	?
CN(C)c1c(Cl)cc(/C=C2\C=Cc3ccccc32)cc1Cl	-21%	/	/	/	/	/	/	/
COc1ccc(-n2nnnc2Sc2ccc(S(=O)(=O)N3CCOCC3)cn2)cc1	1%	?	-2%	-7%	-28	9.5µM*	14µM*	18µM*
C[C@@H]1CCCCO[C@H](CN(C)C(=O)Nc2cccc3ccccc23)[C@@H](C)CN([C@H](C)CO)C(=O)c2cc(N(C)C)ccc2O1	/	/	/	-4%	-5	0%	3.5µM*	7.1µM*
O=C(CCN1C(=O)c2ccccc2C1=O)NCc1ccc(F)cc1	-14%	-17%	-4%	-12%	0	-1%	/	/
CCN1C(=O)S/C(=C\c2ccc(N3CCOCC3)cc2C)C1=O	7%	2%	-1%	-12%	-1	3%	/	/
O=C(CSc1nnc(-c2ccco2)n1CC1CCCO1)c1ccc(F)cc1 (stereo unspecified)	-5%	-29%	-3%	79µM*	?	2.7µM*	?	40µM*
COc1ccc(-c2ccc(C(=S)N3CCN(C(C)=O)CC3)o2)cc1	0%	79µM*	3%	-8%	/	24µM*	22µM*	32µM*
